In PubChem BioAssay AID1457 (National Center for Advancing Translational Sciences (NCATS), 2008):
The whole screen tested about 210,000 compounds, of which about 730 (0.35%) were called active. Entries that show only a call come without a potency. About 1% were inconclusive and are not listed. Calls come from the whole dose curve; as a rule, active = well fitted inhibition curve with a large enough effect; inconclusive = small, poorly fitted or top-dose-only effect; inactive = no such curve, though single readings can be large or run the other way. Many of the other results were omitted from the sample, so actives are more common in it than they were.

assay: qHTS Assay for Identifying the Cell-Membrane Permeable IMPase Inhibitors: Potentiation with Lithium; settings: CHO-M1 cells, IP1 TR-FRET (IP-One), carbachol + lithium; series mostly up to 59.4 µM;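 note: IP1 builds up when IMPase is blocked and the TR-FRET signal falls; nearly all actives have a fitted effect of over 50% in size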
How it was run: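 Concentration–response in CHO-M1 cells, lithium-potentiated; 30 min at 37C. IP1 detected by competitive TR-FRET after 10 min lysis at RT. Hill-fitted AC50.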
Potency is the fitted concentration of half-maximal effect.

Row | Structure (SMILES) | Potency
1 | CCCCCCCC1=Cc2ccc(F)cc2C(C(C(=O)OC)C(=O)OC)N1C(=O)OC (stereo not drawn) | inactive
2 | O=C1C=C(c2ccccc2)CCC1 | inactive
3 | C=C/C1=C/Cc2ccccc2[C@H](C[N+](=O)[O-])C(C(=O)OC)(C(=O)OC)C1 | inactive
4 | O=C1C(=O)N(CCN2CCOCC2)C(c2ccccn2)/C1=C(/O)c1ccc(Cl)cc1 (stereo not drawn) | inactive
5 | COc1cc(C2/C(=C(\O)c3ccc4c(c3)CC(C)O4)C(=O)C(=O)N2Cc2ccco2)ccc1O (stereo not drawn) | inactive
6 | CCCCCCCC/C=C\CCCCCCCC(=O)OC[C@H](CO)OC(C)=O | inactive
7 | COC(=O)C/C=C/[C@@H](C)[C@H](NC(=O)OCC(Cl)(Cl)Cl)c1ccccc1 | inactive
8 | CN(c1nc2ccccc2n2c(-c3ccco3)nnc12)S(=O)(=O)c1ccccc1 | 7.94 µM (active)
9 | CC(C)C1=CC2=CC[C@H]3[C@](C)(C(=O)O)CCC[C@]3(C)C2CC1 (stereo partly drawn) | inactive
10 | C=CCC(C)(O)c1ccco1 (stereo not drawn) | inactive
11 | COCOc1cc(OC)ccc1C(=O)/C=C/c1ccc([N+](=O)[O-])cc1 | inactive
12 | COc1ccc(-c2c(C)cc3oc(=O)cc(-c4ccccc4)c3c2C)cc1OC | inactive
13 | Cc1ccc2cc(C#N)c(SCC(=O)NCC3CCCO3)nc2c1C (stereo not drawn) | inactive
14 | CCN1C(=O)N[C@@H](CCc2ccccc2)C(C(=O)OC)=C1C | inactive
15 | O=C(Oc1ccccc1)Oc1ccc2c(c1)oc(=O)c1ccccc12 | 10 µM (active)
16 | C[C@@]12CCC(=O)C=C1CC[C@H]1C2[C@@H](O)C[C@]2(C)[C@@H]1CC[C@@]2(O)C(=O)COC(=O)C1CCCC1 (stereo partly drawn) | inactive
17 | C=CCOC(=O)NC(c1ccc(F)c(F)c1)C(C(=O)COC)C(=O)OC (stereo not drawn) | inactive
18 | Cc1cc2oc(=O)cc(-c3ccccc3)c2c(C)c1-c1ccc(OC(F)(F)F)cc1 | inactive
19 | CC(C)=CCN1CCC2(CCc3ccccc32)CC1 | inactive
20 | CCCCC/C=C\C/C=C\CCCCCCCCCC(=O)NCC(=O)O | inactive
21 | CCOC(=O)c1ccc(NC2Nc3cc(C)nn3S2)cc1 (stereo not drawn) | 10 µM (active)
22 | Cc1cn(C2OC[C@@H](O)[C@@H]2CO)c(=O)[nH]c1=O (stereo partly drawn) | inactive
23 | O=C(COC(=O)Cn1cnc2ccccc21)Nc1cccc2c1C(=O)c1ccccc1C2=O | inactive
24 | Nc1c(C(=O)NCc2ccccc2)sc2nc3c(cc12)C(=O)CCC3 | inactive
25 | COC(=O)C1=C(C(=O)OC)[C@@H]2N(C)c3ccccc3[C@@]23C[C@@H](C(=O)OC)N(S(=O)(=O)c2cccs2)C3=N1 | inactive
26 | OC[C@H]1O[C@@H](n2cnc3c(NC4CCCC4)ncnc32)[C@H](O)[C@H]1O | inactive

Row | Structure (SMILES) | Potency
27 | C=CCNC(=O)CSc1nc2sc(C)c(C)c2c(=O)[nH]1 | inactive
28 | Cc1cc(NC(=O)COc2ccc(Cl)cc2Cl)n(CCC#N)n1 | inactive
29 | CCc1ccc(NC2Nc3cc(C)nn3S2)cc1 (stereo not drawn) | inactive
30 | CC(C)c1cnc(NC(=O)Cc2ccccc2)s1 | inactive
31 | COC(=O)C(C(=O)OC)C1c2ccccc2C=C(C2CC2)N1C(=O)OC (stereo not drawn) | inactive
32 | COc1ccc(CCCOC(Cn2ccnc2)c2ccc(OC)cc2)cc1 (stereo not drawn) | inactive
33 | CO[C@@]12[C@@H](COC(N)=O)C3=C(C(=O)C(C)=C(N)C3=O)N1C[C@@H]1N[C@@H]12 | inactive
34 | N#Cc1cccc(CS(=O)(=O)c2nnnn2-c2cc(C(F)(F)F)cc(C(F)(F)F)c2)c1 | inactive
35 | COCCCN1C(=O)C(=O)/C(=C(/O)c2ccc3c(c2)CC(C)O3)C1c1cccnc1 (stereo not drawn) | 8.91 µM (active)
36 | COC(=O)C(C(=O)OC)[C@@H](NC=O)c1ccccc1 | inactive
37 | CCCC(=O)n1nc(-c2ccccc2)nc1N | inactive
38 | CC(C)(Oc1ccc(C2CC2(Cl)Cl)cc1)C(=O)O (stereo not drawn) | inactive
39 | Cc1cccc([C@H]2[C@@H]3C=CC[C@@H](C)[C@@H]3C(=O)N2Cc2ccccc2)c1 | inactive
40 | COC(=O)CCCC1=CC2=CC(=O)C(C)(OC(=O)c3cccs3)C(=O)C2=CN1c1ccc(CO)cc1 (stereo not drawn) | inactive
41 | CC1=C(C/C=C(\C)CCCC(C)CCCC(C)CCCC(C)C)C(=O)c2ccccc2C1=O (stereo not drawn) | inactive
42 | C=C(C(C)=O)C(O)c1cccs1 (stereo not drawn) | inactive
43 | O=C(C1=C(O)C(=O)N(c2ncccn2)C1c1cccs1)c1ccco1 (stereo not drawn) | 11.2 µM (active)
44 | CC(=O)c1sc(NC(=O)c2ccc(C)cc2)nc1C | 12.6 µM (active)
45 | C=CC1(C)CC(=O)C2(O)C(C)(O1)C(OC(C)=O)C(O)C1C(C)(C)CCC(O)C12C (stereo not drawn) | inactive
46 | CC/C=C\C/C=C\C/C=C\C/C=C\C/C=C\C/C=C\CCC(=O)NCCc1ccc(O)c(O)c1 | inactive
47 | C=CCN1C=C2C(=O)C(C)(OC(=O)CCc3ccccc3)C(=O)C=C2C=C1c1ccc(C#N)cc1 (stereo not drawn) | inactive
48 | C[C@H]1Cc2c(-c3ccccc3)nc3c(c2CO1)CN(C(=O)C1CC1)CC3 | inactive
49 | C=CCN1c2ccccc2[C@]23C[C@@H](C(=O)OC)N(S(=O)(=O)c4ccc([N+](=O)[O-])cc4)C2=NC(C(=O)OC)=C(C(=O)OC)[C@H]13 | inactive
50 | CC(=O)CC(c1ccccc1)C1C(=O)Oc2ccccc2C1=O (stereo not drawn) | inactive
51 | C=CC1=C2C=C(C3CC3)N(C(CO)CO)C=C2C(=O)C(C)(OC(=O)c2ccco2)C1=O (stereo not drawn) | inactive
52 | O=C(Nc1ccncc1)c1cc(-c2ccccn2)nc2ccc(Br)cc12 | 2.82 µM (active)

Row | Structure (SMILES) | Potency
53 | N#Cc1c(-c2ccc(Cl)cc2)c2c([nH]c1=S)CCCC2 | inactive
54 | O=C(c1ccco1)N1CCC2(CC1)CCN(c1ncccn1)CC2 | inactive
55 | CC1Cc2cc(/C(O)=C3\C(=O)C(=O)N(CCN4CCOCC4)C3c3ccccc3F)ccc2O1 (stereo not drawn) | 10 µM (active)
56 | C=CC1=C2C=C(C3CC3)N(CC(C)C)C=C2C(=O)C(C)(OC(=O)c2ccco2)C1=O (stereo not drawn) | inactive
57 | O=c1c(O)c(Br)ccc2c(Br)c(O)c(O)c(O)c12 | inactive
58 | COc1ccc(-c2nc3c(c4c2C[C@H](c2ccccc2)OC4)CN(S(=O)(=O)c2c(C)noc2C)CC3)c(C)c1 | inactive
59 | COc1ccc(-c2nc3c(c4c2C[C@H](c2ccccc2)OC4)CN(C(=O)c2ccco2)CC3)c(C)c1 | inactive
60 | C[C@@H]1C(c2ccc(F)cc2)=NN(c2ccc(Br)cc2)[C@H]1C(=O)N1CCOC1=O | inactive
61 | O=C(COC(=O)c1cccc(Br)c1)Nc1cccc2c1C(=O)c1ccccc1C2=O | 11.2 µM (active)
62 | COc1cccc(-n2c(=S)[nH]c3c(oc4ccccc43)c2=O)c1 | 12.6 µM (active)
63 | O=C(CSc1nc2c(cnn2-c2ccc(F)cc2)c(=O)[nH]1)N1CCCCCC1 | inactive
64 | C=C(C)C(=O)c1ccc(F)cc1 | inactive
65 | Cc1nnc(NC(=O)CSc2nc(C3CCCCC3)nc3ccccc23)s1 | 6.31 µM (active)
66 | CC/C=C\C/C=C\C/C=C\C/C=C\C/C=C\C/C=C\CCC(=O)NC(C)C(=O)O (stereo not drawn) | inactive
67 | COCCN1C=C2C(=O)C(C)(OC(=O)C3CCCC3)C(=O)C=C2C=C1c1ccsc1 (stereo not drawn) | inactive
68 | S=c1nccc(-c2cc(Cl)sc2Cl)[nH]1 | 11.2 µM (active)
69 | CCCCC/C=C\C/C=C\C/C=C\CCCCC(=O)NCC(=O)O | inactive
70 | O=C1OCCN1C(=O)[C@H]1[C@H](c2ccc(F)cc2)C(c2ccccc2)=NN1c1ccc(Br)cc1 | inactive
71 | CCCCC/C=C\C[C@H](O)/C=C/C=C/C=C/[C@@H](O)CCCC(=O)O | inactive
72 | COC(=O)c1c(-c2cccs2)csc1NC(=O)CSc1ncnc2sc(C)c(C)c12 | 28.2 µM (active)
73 | O=C1CCC[C@@H]2CC(N3CCCCC3)C[C@@H]3CCN1[C@H]23 (stereo partly drawn) | inactive
74 | O=C1OCCN1C(=O)[C@H]1[C@H](c2ccccc2)C(c2ccc(F)cc2)=NN1c1ccccc1 | inactive
75 | COc1ccc(CC(N)C(=O)NC2C(O)[C@H](n3cnc4c(N(C)C)ncnc43)O[C@@H]2CO)cc1 (stereo partly drawn) | inactive
76 | COc1cc(OC)c2c(c1)OC(=O)CC2c1cc(OC)c(OC)c(OC)c1 (stereo not drawn) | inactive
77 | NCCC(=O)c1ccccc1N | inactive
78 | CC(=O)c1sc(N/N=C\c2ccc(C)cc2)nc1C | inactive
